The results in this text go back to ChEMBL document CHEMBL3988442, “University of Dundee, Small-Polar-MMV Screening Library” (2021).

The structures appear in SMILES notation.

The species entered for the first assay is Homo sapiens. In words: To identify inhibition of the IFN signalling (Jak-Stat) pathway via expression of an eGFP reporter gene under the control of an IFN-stimulated response element (ISRE) containing MxA promoter. The conditions noted are these: 30 µM. In kind it is functional. On the set-up: scale not given: direction of the effect not stated beside the values.
Consider `CC(C)NC(=O)[C@@H](NC(=O)N1CCN(c2ccc(Cl)cc2)CC1)C(C)C`, for which the Percent Effect is 31.6%.
On to `CC(C)NC(=O)N1CCC2(C1)CN(c1ccsc1)C(=O)CN2C` (stereo not given), for which the Percent Effect was -8.36%.
Still for that read-out and setting: then `Cc1csc(Nc2nccnc2C2CCCN2C(=O)C(C)C)n1` (stereo not given), with 5.46%.
Consider `CS(=O)(=O)NCc1ncn2c1CN(C(=O)CC1CCCC1)CCC2`, for which the Percent Effect amounted to 12.6%.
On to `c1ccc(CCNC2CCc3ncnn3C2)nc1` (stereo not given), for which the Percent Effect is 8.49%.
On the same count and under the same terms, then `CS(=O)(=O)N1Cc2ccccc2C2(CCN(C(=O)c3ccno3)CC2)C1`, with 9.88%.
Still for that read-out and setting: as for `c1ccc(-n2ncc(CNC3CCc4ncnn4C3)n2)cc1` (stereo not given), the figure is 10%; as for `O=C(NCCn1ccnc1)N1CCN(c2nccs2)CC1`, 6.33%; as for `CCN1CCO[C@]2(CCC[C@H]2COCc2csc(C)n2)C1`, -2.57%.
On to `O=C(NCCCn1ccnc1)N1CCN(c2cccs2)CC1`, for which the Percent Effect was -11.9%.
Take `CC1CN(CC2CCCCC2)CCN1c1ccc2nncn2n1` (stereo not given): the Percent Effect amounted to 58.1%.
The same measure, in the same setting: as for `CC(Cn1cccn1)NC(=O)NCc1cccs1` (stereo not given), the figure is 10.9%.
Regarding `CCn1nc(C)c(CCNC(=O)C2CCCN(CC(N)=O)C2)c1C` (stereo not given), the Percent Effect turned out to be 12.5%.
Turning to `CCn1ccnc1CNCC1CCCN1c1cccnn1` (stereo not given), the Percent Effect is 9.51%.
The same measure, in the same setting: then `CCC(=O)N(C)CC(=O)Nc1ccc(Br)cn1`, with 8.04%.
Take `Cn1ccc(CN2CCCC2c2ccc3c(c2)OCCCO3)cc1=O` (stereo not given): the Percent Effect came to 22%.
The same measure, in the same setting: then `CCOc1ccc2[nH]c(=O)c(CN3CCC(O)CC3)cc2c1`, with -4.92%.
Turning to `c1ncn(CC2CN(Cc3noc(C4CC4)n3)CCO2)n1` (stereo not given), the Percent Effect came to 15.2%.
Turning to `Cc1cccc(CN2C[C@@H]3CN(C(=O)[C@H]4CCCO4)C[C@@H]3C2=O)c1`, the Percent Effect came to 5.56%.
Take `CS(=O)(=O)c1cccc(C(N)c2ccc(F)c(F)c2)c1` (stereo not given): the Percent Effect stood at 23.5%.
Regarding `CN1CCC/C1=N\S(=O)(=O)c1ccc(NC(=O)c2cccs2)cc1`, the Percent Effect was determined as 8.73%.
For `CC(NC(=O)NCCCn1cncn1)c1ccccc1Cl` (stereo not given), the Percent Effect turned out to be 13.4%.
Same read-out and setting: as for `Cn1cnc2c1CCN(Cc1csc(-c3ccsc3)n1)C2`, the figure is 27.3%.
In the case of `c1ncn(CC2CCCN2Cc2cn3ccsc3n2)n1` (stereo not given), the Percent Effect is -3.77%.
Regarding `Cn1cc(C(=O)N2CCCC(Cc3nccs3)C2)cn1` (stereo not given), the Percent Effect came out at 6.88%.
In the case of `CCc1nc(C)c(C(=O)NCCN2CCN(C(C)=O)CC2)s1`, the Percent Effect was found to be 15.7%.
`COCCO[C@H]1CCN(C(=O)c2cc(C)on2)[C@H]1Cc1ccccc1`: the Percent Effect is 18.8%.
The same measure, in the same setting: as for `O=C(NCCc1ccccc1)C1CCCN(c2ccc3nncn3n2)C1` (stereo not given), the figure is -5.46%.
With `CCn1cc(NC(=O)NCc2ccc(CN3CCOCC3)cc2)cn1`, the Percent Effect was found to be 24.2%.
Same read-out and setting: then `CN(C)CCN1C(=O)CCC12CCN(C(=O)c1cccnc1)CC2`, with 3.46%; and `Cc1ccc(NC(=O)N2C[C@H]3CC[C@@H]2CN(Cc2cscn2)C3)cc1`, with 0.0605%; and `Cc1cc(NC(=O)CN2CCCC2c2noc(C(C)C)n2)n(C)n1` (stereo not given), with -3.3%.
For `CC(C)CCN(C)C(=O)c1nc(S(C)(=O)=O)n2ccccc12`, the Percent Effect was 0.306%.
Take `Cc1cnn(CC2CN(CC(=O)NCc3ccccn3)CCO2)c1` (stereo not given): the Percent Effect stood at 2.48%.
In the case of `COCCN1CCN(Cc2cccc(C(N)=O)c2)CC1C` (stereo not given), the Percent Effect was determined as 16.2%.
Turning to `Cc1cc(CN(C)C(=O)NCC(C)N2CCc3ccccc32)no1` (stereo not given), the Percent Effect was -9.63%.
Regarding `Cc1c(F)cccc1CN1CCn2nc(CNC(=O)N(C)C)cc2C1`, the Percent Effect was determined as 4.47%.
With `CC(C)CNC(=O)c1ccc2nnc(C3CCN(S(C)(=O)=O)C3)n2c1` (stereo not given), the Percent Effect is -2.55%.
As to `CCOC(=O)N1CCN(C(=O)c2sc(-c3ccccc3F)nc2C)CC1`, the Percent Effect is -3.93%.
On the same count and under the same terms, then `COCCN1C(=O)CCC12CCN(C(=O)NC(C)C)CC2`, with 19.9%.

For a further assay, the target named is T1, Tyrosyl-tRNA synthetase, putative (Trypanosoma cruzi (strain CL Brener)) (UniProt Q4DSP6).
T1 sequence (whole entry): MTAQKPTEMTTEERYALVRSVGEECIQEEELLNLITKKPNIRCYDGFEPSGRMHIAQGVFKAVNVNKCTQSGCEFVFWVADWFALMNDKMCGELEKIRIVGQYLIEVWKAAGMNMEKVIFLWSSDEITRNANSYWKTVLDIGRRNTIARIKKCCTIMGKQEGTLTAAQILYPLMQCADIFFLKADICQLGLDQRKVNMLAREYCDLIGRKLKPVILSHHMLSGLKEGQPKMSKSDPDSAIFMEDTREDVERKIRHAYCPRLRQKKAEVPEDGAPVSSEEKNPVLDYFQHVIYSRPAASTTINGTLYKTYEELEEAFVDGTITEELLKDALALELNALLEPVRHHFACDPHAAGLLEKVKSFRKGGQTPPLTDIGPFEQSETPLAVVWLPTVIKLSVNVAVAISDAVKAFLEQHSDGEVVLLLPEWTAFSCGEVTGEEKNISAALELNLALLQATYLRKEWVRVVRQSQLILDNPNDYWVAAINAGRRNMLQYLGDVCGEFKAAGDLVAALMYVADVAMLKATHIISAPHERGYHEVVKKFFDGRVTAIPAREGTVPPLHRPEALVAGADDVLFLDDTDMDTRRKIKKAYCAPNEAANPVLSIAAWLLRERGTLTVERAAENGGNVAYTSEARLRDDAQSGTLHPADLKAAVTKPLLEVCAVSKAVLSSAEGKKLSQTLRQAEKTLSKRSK
The experiment in a line: Trypanosoma cruzi tyrosyl tRNA synthetase (TcYRS) _High Tyrosine SOP. In kind it is functional. On the set-up: scale not given: in the data most compounds retested in dose-response had high values. As to conditions: 30 µM.
In the case of `CC(C)NC(=O)[C@@H](NC(=O)N1CCN(c2ccc(Cl)cc2)CC1)C(C)C`, the Percent Effect is 0.532%.
The same measure, in the same setting: then `CC(C)NC(=O)N1CCC2(C1)CN(c1ccsc1)C(=O)CN2C` (stereo not given), with 6.84%; and `Cc1csc(Nc2nccnc2C2CCCN2C(=O)C(C)C)n1` (stereo not given), with 2.12%; and `CS(=O)(=O)NCc1ncn2c1CN(C(=O)CC1CCCC1)CCC2`, with 1.58%.
For the molecule `c1ccc(CCNC2CCc3ncnn3C2)nc1` (stereo not given), the Percent Effect worked out at 11.8%.
`CS(=O)(=O)N1Cc2ccccc2C2(CCN(C(=O)c3ccno3)CC2)C1`: the Percent Effect was found to be 6.76%.
On the same count and under the same terms, then `c1ccc(-n2ncc(CNC3CCc4ncnn4C3)n2)cc1` (stereo not given), with 1.44%.
On to `O=C(NCCn1ccnc1)N1CCN(c2nccs2)CC1`, for which the Percent Effect came to 2.94%.
`CCN1CCO[C@]2(CCC[C@H]2COCc2csc(C)n2)C1`: the Percent Effect stood at 3.68%.
In the case of `O=C(NCCCn1ccnc1)N1CCN(c2cccs2)CC1`, the Percent Effect came to 28.4%.
Still for that read-out and setting: then `CC1CN(CC2CCCCC2)CCN1c1ccc2nncn2n1` (stereo not given), with 5.26%; and `CC(Cn1cccn1)NC(=O)NCc1cccs1` (stereo not given), with 3.68%.
Consider `CCn1nc(C)c(CCNC(=O)C2CCCN(CC(N)=O)C2)c1C` (stereo not given), for which the Percent Effect stood at 10.1%.
In the case of `CCn1ccnc1CNCC1CCCN1c1cccnn1` (stereo not given), the Percent Effect came out at 6.84%.
Still for that read-out and setting: then `CCC(=O)N(C)CC(=O)Nc1ccc(Br)cn1`, with -0.526%; and `Cn1ccc(CN2CCCC2c2ccc3c(c2)OCCCO3)cc1=O` (stereo not given), with 9.09%; and `CCOc1ccc2[nH]c(=O)c(CN3CCC(O)CC3)cc2c1`, with 9.04%.
With `c1ncn(CC2CN(Cc3noc(C4CC4)n3)CCO2)n1` (stereo not given), the Percent Effect is -1.58%.
For `Cc1cccc(CN2C[C@@H]3CN(C(=O)[C@H]4CCCO4)C[C@@H]3C2=O)c1`, the Percent Effect is 9.66%.
`CS(=O)(=O)c1cccc(C(N)c2ccc(F)c(F)c2)c1` (stereo not given): the Percent Effect worked out at 7.89%.
`CN1CCC/C1=N\S(=O)(=O)c1ccc(NC(=O)c2cccs2)cc1`: the Percent Effect was determined as 7.84%.
Turning to `CC(NC(=O)NCCCn1cncn1)c1ccccc1Cl` (stereo not given), the Percent Effect is 3.68%.
As for `Cn1cnc2c1CCN(Cc1csc(-c3ccsc3)n1)C2`, the Percent Effect turned out to be 11%.
Still for that read-out and setting: as for `c1ncn(CC2CCCN2Cc2cn3ccsc3n2)n1` (stereo not given), the figure is 2.39%; as for `Cn1cc(C(=O)N2CCCC(Cc3nccs3)C2)cn1` (stereo not given), 2.12%.
Turning to `CCc1nc(C)c(C(=O)NCCN2CCN(C(C)=O)CC2)s1`, the Percent Effect was determined as 7.84%.
In the case of `COCCO[C@H]1CCN(C(=O)c2cc(C)on2)[C@H]1Cc1ccccc1`, the Percent Effect is 7.73%.
Regarding `O=C(NCCc1ccccc1)C1CCCN(c2ccc3nncn3n2)C1` (stereo not given), the Percent Effect came to 5.85%.
Regarding `CCn1cc(NC(=O)NCc2ccc(CN3CCOCC3)cc2)cn1`, the Percent Effect was 4.9%.
`CN(C)CCN1C(=O)CCC12CCN(C(=O)c1cccnc1)CC2`: the Percent Effect is 1.93%.
As for `Cc1ccc(NC(=O)N2C[C@H]3CC[C@@H]2CN(Cc2cscn2)C3)cc1`, the Percent Effect was 6.92%.
In the case of `Cc1cc(NC(=O)CN2CCCC2c2noc(C(C)C)n2)n(C)n1` (stereo not given), the Percent Effect was found to be 2.63%.
`CC(C)CCN(C)C(=O)c1nc(S(C)(=O)=O)n2ccccc12`: the Percent Effect turned out to be 6.22%.
Same read-out and setting: as for `Cc1cnn(CC2CN(CC(=O)NCc3ccccn3)CCO2)c1` (stereo not given), the figure is 3.68%; as for `COCCN1CCN(Cc2cccc(C(N)=O)c2)CC1C` (stereo not given), 2.63%; as for `Cc1cc(CN(C)C(=O)NCC(C)N2CCc3ccccc32)no1` (stereo not given), 7.84%.
For the molecule `Cc1c(F)cccc1CN1CCn2nc(CNC(=O)N(C)C)cc2C1`, the Percent Effect was found to be 5.85%.
Regarding `CC(C)CNC(=O)c1ccc2nnc(C3CCN(S(C)(=O)=O)C3)n2c1` (stereo not given), the Percent Effect was -0.526%.
As for `CCOC(=O)N1CCN(C(=O)c2sc(-c3ccccc3F)nc2C)CC1`, the Percent Effect came to 4.79%.
Still for that read-out and setting: then `COCCN1C(=O)CCC12CCN(C(=O)NC(C)C)CC2`, with 1.93%.
